Screens as filed in PubChem.
An excerpt weighted towards active compounds, which were near 9.6% of everything screened.
PostGolgi yeast: growth inhibition of a yeast mutant, post-Golgi transport screen | AID 739 | post-Golgi transport phenotypic cell assay | inhibition, % at 10 µM | hit rate 0.9% among 98,000;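 further: yeast cells grown in 1536-well plates; yeast grown about 18 h at 30C before absorbance read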
hDAT+cocaine: changed human dopamine transporter uptake under cocaine IC80. hit rate 1.3% among 110,000. B-score at 10 µM. AID 449768. LLC-PK1 hDAT cells, [14C]-dopamine uptake with cocaine IC80; actives deviate in either direction. Q01959;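 active means Z score or B-score, a plate-position-corrected score, falls beyond the plate's 99.7% confidence bounds, in either direction; inactive means both scores lie inside the 99.7% bounds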
PostGolgi ctrl: inhibits growth of the yeast control strain; efflux-deficient yeast background strain, growth absorbance A615, 16 h; inhibition, % at 10 µM; hit rate 5% among 98,000; AID 738
Cav32 inh: inhibitors of human Cav3.2 T-type calcium channel; B-score at 10 µM; Cav3.2-expressing cells, Fluo-4 calcium fluorescence FDSS; active compounds read low; hit rate 4% among 100,000; AID 449739; O95180;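 active means single-dose well whose peak fluorescence ratio is a statistical outlier from its plate by either plate-standardised score or position-corrected B-score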
PLAP act: activates human placental alkaline phosphatase; P05187; purified PLAP enzyme, luminescent substrate read-out; active compounds read high; activation fold at 20 µM; hit rate 1.2% among 96,000; in the data active means activation fold above about 2
A number is an active result; 0 = inactive; - = not tested or not shown. Unless noted, no stated cut-off is given here; in the data, active means inhibition above about 30%; inactive means the rest.

SMILES | PostGolgi yeast | hDAT+cocaine | PostGolgi ctrl | Cav32 inh | PLAP act
Cc1ccc(-c2nc3cccnc3s2)cc1NS(=O)(=O)c1ccc2c(c1)OCCO2 | 86 | 0 | 98 | 0 | 0
Cc1ccc(S(=O)(=O)N2CCOCC2)cc1C(=O)N1CCOCC1 | 0 | 0 | 0 | 0 | 0
CN(C)c1ccnc2sc(C(=O)NCc3ccccc3)c(N)c12 | 0 | 0 | 63 | 0 | 0
CCCn1c(NC(=O)c2ccccc2)nc2ccccc21 | 0 | 0 | 39 | 0 | 0
C=CCn1c(SCC(=O)N2CCCC2)nc2scc(-c3cccs3)c2c1=O | 0 | - | 0 | - | 0
C=CCNC(=S)NNC(=O)c1cccn(Cc2cccc(Cl)c2)c1=O | 0 | 0 | 0 | 0 | 0
Cc1ccccc1NC(=O)c1sc2nc3c(c(-c4ccco4)c2c1N)CCCC3 | 0 | 0 | 0 | -4.2 | 0
CCOC(=O)c1cccc(NC(=O)c2c(NCc3ccccc3)[nH]c(=O)[nH]c2=O)c1 | - | 0 | - | 0 | -
Cc1ccc(-c2nn3c(C)nnc3c3ccccc23)cc1S(=O)(=O)N1CCN(CCO)CC1 | 0 | 0 | 0 | 0 | 0
COc1ccc2c(C)nc(Nc3nc(C)c(C)c(=O)[nH]3)nc2c1 | 0 | 0 | 66 | 0 | 0
CN(C)c1ccc(-c2nn3c(C4CCCCC4)nnc3s2)cc1 | 0 | 0 | 0 | 0 | 0
COC(=O)Cn1c(=O)sc2ccccc21 | 0 | 0 | 0 | 0 | 0
CCC(C)NC(=O)CCS(=O)(=O)c1ccc2c(c1)n(C)c(=O)c(=O)n2C (stereo not given) | 0 | 0 | 0 | 0 | 0
COc1cccc(C(=O)N/N=C(/c2ccccc2)c2ccccn2)c1 | 0 | 0 | 0 | 0 | 0
CCc1c(C)nc(Nc2nc(C)c3ccc(OC)cc3n2)[nH]c1=O | 0 | 0 | 0 | 0 | -
N#Cc1ccc(OCc2nnc(SCC(=O)N3CCCc4ccccc43)n2-c2ccccc2)cc1 | 0 | 0 | 0 | -7.4 | 0
CN(C)NC1CCS(=O)(=O)C1 (stereo not given) | 0 | 0 | 0 | 0 | 0
CCN(CC)C(=O)C(Sc1ccccc1)c1ccccc1 (stereo not given) | 0 | 0 | 0 | 0 | 0
Cc1ccc(-n2nnnc2SCC(=O)NNC(=O)c2ccco2)cc1C | 0 | 0 | 0 | 0 | 2.3
COC(=O)C1=C(C)NC(=O)C1(NS(=O)(=O)c1ccc(NC(C)=O)cc1)C(F)(F)F (stereo not given) | 0 | 0 | 0 | 0 | 0
COc1ccc(-c2nnc(SCC(=O)NC(=O)NCc3ccco3)o2)cc1 | 0 | 0 | 0 | 0 | 0
CC1=CC(C)(C)N2C(=O)C3(SCC(=O)N3c3ccc(O)cc3)c3cc(C)cc1c32 (stereo not given) | 0 | 0 | 0 | -7.4 | 0
COc1ccc(CC(=O)Nc2ccc3c(c2)CCC3)cc1OC | 0 | 0 | 0 | 0 | 2.1
COc1ccc(C)cc1S(=O)(=O)N1CCC(C)CC1 | 0 | 0 | 42 | 0 | 0
O=[N+]([O-])c1ccc(N/N=C/c2c[nH]c3ccccc23)c(S(=O)(=O)Nc2ccc(Cl)cc2)c1 | 86 | - | 0 | - | 0
SMILES | PostGolgi yeast | hDAT+cocaine | PostGolgi ctrl | Cav32 inh | PLAP act
CCc1ccc(C2CC(=O)NC(SCC(=O)OC(C)C)=C2C#N)cc1 (stereo not given) | 0 | 0 | 0 | -8.4 | 0
CC(C)c1nc(N2CCOCC2)c(C#N)c2c1CCCC2 | 0 | 0 | 0 | -5 | 0
COc1ccc(Cl)cc1S(=O)(=O)N1CCN(c2ccc(F)cc2)CC1 | 0 | 0 | 0 | -3.7 | 0
c1csc(C2Nc3cccc4cccc(c34)N2)c1 | 0 | 0 | 32 | 0 | 0
O=S(=O)(/N=C(/Nc1cc(N2CCOCC2)ncn1)c1ccc(F)cc1)c1ccccc1 | 0 | 0 | 0 | 0 | 2.1
Cc1ccc(Cn2cnc3c(nnn3Cc3ccc(Cl)cc3)c2=O)cc1 | 0 | 0 | 0 | 0 | 0
COc1ccc(-c2nnc(SC(C)C(=O)Nc3c(C)n(C)n(-c4ccccc4)c3=O)o2)cc1 (stereo not given) | 0 | 0 | 0 | 0 | 0
O=C(Nc1ccc2c(c1)OCCO2)C1CCN(C(=O)c2ccc(Br)cc2)CC1 | 0 | 0 | 0 | 0 | 0
COc1ccc(C2CC(=O)c3cnc(NC(=O)c4ccccc4)nc3C2)c(OC)c1 (stereo not given) | 0 | 0 | 0 | -3.3 | 0
O=C(Nc1ccccc1Cl)c1ccc(S(=O)(=O)N2CCOCC2)cc1 | 0 | 0 | 0 | 0 | -
COc1cc(OC)cc(-c2nnc(SCC(=O)N3CCCC3)o2)c1 | 0 | 0 | 35 | 0 | 0
O=C(OCc1nc2ccccc2s1)c1cccs1 | 0 | 0 | 0 | -5.2 | 0
CCOC(=O)c1sc(NC(=O)c2cc(-c3ccccc3C)nc3ccccc23)c(C#N)c1C | 0 | 0 | 0 | -6.8 | 0
CN(C)CCCNC(=O)c1ccc(-c2nc(-c3ccc(Cl)cc3)cs2)cc1 | 0 | 0 | 38 | 0 | 0
Cc1ccc(C(=O)N2CCCC2)cc1S(=O)(=O)Nc1ccccc1 | 0 | 0 | 0 | 0 | 0
COCCn1c(=NC(=O)CSC(C)=O)sc2cc(F)ccc21 | 0 | 0 | 0 | -8.7 | 0
O=S(=O)(NCCSc1ccccc1)c1ccc2c(c1)OCCO2 | 0 | 0 | 0 | -5 | 0
Cc1nonc1OCC(C)(COc1nonc1C)NC(=O)c1ccc(Cl)cc1 | - | 0 | - | -4.2 | -
CSc1cccc(NC(=O)CN(C2CCCCC2)S(C)(=O)=O)c1 | 0 | 0 | 0 | -5.1 | 0
COc1cc(S(=O)(=O)N(Cc2ccccn2)Cc2ccccc2Cl)ccc1-n1cnnn1 | - | 0 | - | 0 | -
Cc1nnc(NC(=O)C2CCCN(c3ncccn3)C2)s1 (stereo not given) | 0 | 0 | 0 | 0 | 0
Cc1cc(C)n2nc(SCC(=O)N(C(C)C)C(C)C)nc2n1 | 0 | -8.9 | 0 | - | 0
O=c1cc2c(nn1Cc1ccc(Cl)cc1Cl)-c1ccccc1CC2 | 0 | 0 | 0 | 0 | 0
CN(C)c1ccc(NC(=O)CSc2nc3ccccc3c(=O)n2C2CCCCC2)cc1 | 0 | 0 | 0 | 0 | 0
CCC(C)Oc1cccc(C(=O)Nc2ccccc2N2CCOCC2)c1 (stereo not given) | 0 | 0 | 0 | -5.3 | 0
SMILES | PostGolgi yeast | hDAT+cocaine | PostGolgi ctrl | Cav32 inh | PLAP act
Cc1ccc(S(=O)(=O)NCC(C)NS(=O)(=O)c2ccc(C)cc2)cc1 (stereo not given) | 0 | -8.2 | 0 | - | 0
CSc1nnc(-c2cccc(C)c2)n1N | 0 | 0 | 0 | 0 | 0
CCOC(=O)c1coc(CNC(=O)c2c(C)oc3c2CCCC3)c1 | 0 | 0 | 32 | 0 | 0
CCOc1ccc(NS(=O)(=O)c2ccc3[nH]cc(C(=O)NCC4CCCO4)c(=O)c3c2)cc1 (stereo not given) | 0 | 0 | 0 | 0 | -
Cc1ccc(-c2csc3nnc(SCC(=O)Nc4nsc(-c5ccccc5)n4)n23)cc1 | 0 | 0 | 41 | 0 | 0
O=S(=O)(Nc1nc2ccccc2nc1N1CCN(c2ccccn2)CC1)c1ccc(Cl)cc1 | 0 | 0 | 57 | -4.7 | 0
CCc1nnc(NC(=O)C2CCN(c3nc(C)cc(C)n3)CC2)s1 | 0 | 0 | 0 | 0 | 0
Cn1c(SCC(=O)NCCc2ccccc2)nnc1-c1ccco1 | 0 | 0 | 0 | 0 | 0
Cc1ccc(O)c(O)c1 | - | 0 | - | 0 | -
CCC(C)[C@H](NC(=O)NCc1cccc(OC)c1)C(=O)O (stereo not given in full) | 0 | 0 | 0 | 0 | 0
COCc1nc2ccccc2n1Cc1ccccc1 | 0 | 0 | 0 | 0 | 0
O=C(C=C1SCCS1)/C=C/c1ccco1 | 0 | - | 32 | - | 0
CCOc1ccc(N=C2NC(=O)C(CC(=O)O)S2)cc1 (stereo not given) | 0 | 0 | 0 | 0 | 0
Cc1cc(C(C)(C)C)oc1C(=O)N(CC(=O)NC1CCCC1)Cc1ccccc1Cl | 0 | 0 | 30.8 | 0 | 0
